# Measured values: the supplement of paper PMC6555819
# Tested on: RARb homodimer (NR concentration 270 nM)
# Assay: PBM binding z-score (relative to random genomic background probes); higher = stronger binding; sequences stand for … in GC…GCGATTGACAGCGTAGAATGAAGG
# How it was run: (§1)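 Ligand-free nuclear receptor dimers were bound for 1 h to custom Agilent 4×180K protein-binding microarrays. Detection used antibodies against each partner (one per run). Binding z-scores rest on regression-normalized fluorescence, with random background probes as the reference.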
row,Sequence,PBM binding z-score
1,CTGAGTAGGTTACGAGGGGGCATTCAGTGCGAAT,2.18
2,TCGAGTAGTTTACGGGGGCATTCAGGGATGAAGA,1.53
3,CTCTGTAGGTTAAGGGGGTCATTCAGTTTGAAAG,3.87
4,CTATGTAGGTTAAGGGGGGCATTCAGTTTGAAAG,2.88
5,CTATGCAGGTTAAGGGGGTCATTCAGTTTGAAAG,3.8
6,CCGAGTAGGTTACGAGAGGGCATTCAGTGCGAAT,1.65
7,CTATGTAGGTTAAGGGGGTCGTTCAGTTTGAAAG,2.42
8,CTATGTCGGTTAAGGGGGTCATTCAGTTTGAAAG,4.04
9,TCGAGGAGGTTACGGGGGCATTCAGGGATGAAGA,2.61
10,TCGAGTAGGTTACAGGGGCATTCAGGGATGAAGA,1.64
11,TCGAGTAGGTTACGGGGGCATTTAGGGATGAAGA,2.32
12,CTATCTAGGTTAAGGGGGTCATTCAGTTTGAAAG,3.94
13,CTATGTAGGTTAAGGGGGTCATTCAATTTGAAAG,3.69
14,CCGAGTTGGTTACGAGGGGGCATTCAGTGCGAAT,1.81
15,CTATGTATGTTAAGGGGGTCATTCAGTTTGAAAG,3.92
16,TCGAGTAGGTTACCGGGGCATTCAGGGATGAAGA,1.09
17,TCTAGTAGGTTACGGGGGCATTCAGGGATGAAGA,2.73
18,TCGAGTAGGTTACGGGGCCATTCAGGGATGAAGA,1.21
19,CCGGGTAGGTTACGAGGGGGCATTCAGTGCGAAT,2.2
20,TCGAGTAGGTTACGGGGGCATTCAAGGATGAAGA,2.13

row,Sequence,PBM binding z-score
1,CTAAGTAGGTTAAGGGGGTCATTCAGTTTGAAAG,3.97
2,TCGAGTAGCTTACGGGGGCATTCAGGGATGAAGA,0.903
3,TCGAGTAGGTTACGGGGGCATTCACGGATGAAGA,2.05
4,CTATGTAAGTTAAGGGGGTCATTCAGTTTGAAAG,3.7
5,CTATGTAGGTTATGGGGGTCATTCAGTTTGAAAG,4.1
6,TCGAGTAGGTTACGGGGGCATTCCGGGATGAAGA,2.02
7,CTATGTAGGTTAAGGGGGTCATTCACTTTGAAAG,3.95
8,TCGAGTAGGTTATGGGGGCATTCAGGGATGAAGA,2.17
9,CCGAGTAGGATACGAGGGGGCATTCAGTGCGAAT,1.17
10,CTATGTAGGTTAAGGGGGTCATTCAGTTTGAAAG,3.93
11,TCGAGTAGGTTACGGGGGCGTTCAGGGATGAAGA,1.66
12,TCGAGTAGGTTACGGGGGCATTAAGGGATGAAGA,1.91
13,CCGAGTAGGTTATGAGGGGGCATTCAGTGCGAAT,2.32
14,CCGAGTAGCTTACGAGGGGGCATTCAGTGCGAAT,1
15,TCGAGTAGGTTACGGGGGTATTCAGGGATGAAGA,1.58
16,CCGTGTAGGTTACGAGGGGGCATTCAGTGCGAAT,2.58
17,CTATGTAGGGTAAGGGGGTCATTCAGTTTGAAAG,4.04
18,CTATGTAGGTTAAGGGTGTCATTCAGTTTGAAAG,1.44
19,CCTAGTAGGTTACGAGGGGGCATTCAGTGCGAAT,2.39

# Tested on: RARg:RXRa (NR concentration 270 nM, RXRa partner concentration 90 nM)
# Assay: as above
# How it was run: as §1
row,Sequence,PBM binding z-score
1,CTGAGTAGGTTACGAGGGGGCATTCAGTGCGAAT,3.13
2,TCGAGTAGTTTACGGGGGCATTCAGGGATGAAGA,2.16
3,CTCTGTAGGTTAAGGGGGTCATTCAGTTTGAAAG,5.32
4,CTATGTAGGTTAAGGGGGGCATTCAGTTTGAAAG,3.52
5,CTATGCAGGTTAAGGGGGTCATTCAGTTTGAAAG,5.13
6,CCGAGTAGGTTACGAGAGGGCATTCAGTGCGAAT,1.75
7,CTATGTAGGTTAAGGGGGTCGTTCAGTTTGAAAG,2.9
8,CTATGTCGGTTAAGGGGGTCATTCAGTTTGAAAG,4.91
9,TCGAGGAGGTTACGGGGGCATTCAGGGATGAAGA,4.51
10,TCGAGTAGGTTACAGGGGCATTCAGGGATGAAGA,1.1
11,TCGAGTAGGTTACGGGGGCATTTAGGGATGAAGA,3.47
12,CTATCTAGGTTAAGGGGGTCATTCAGTTTGAAAG,5.18
13,CTATGTAGGTTAAGGGGGTCATTCAATTTGAAAG,4.93
14,CCGAGTTGGTTACGAGGGGGCATTCAGTGCGAAT,1.91
15,CTATGTATGTTAAGGGGGTCATTCAGTTTGAAAG,4.71
16,TCGAGTAGGTTACCGGGGCATTCAGGGATGAAGA,1.01
17,TCTAGTAGGTTACGGGGGCATTCAGGGATGAAGA,3.98
18,TCGAGTAGGTTACGGGGCCATTCAGGGATGAAGA,0.957
19,CCGGGTAGGTTACGAGGGGGCATTCAGTGCGAAT,3.26
20,TCGAGTAGGTTACGGGGGCATTCAAGGATGAAGA,3.22

row,Sequence,PBM binding z-score
1,CTAAGTAGGTTAAGGGGGTCATTCAGTTTGAAAG,4.97
2,TCGAGTAGCTTACGGGGGCATTCAGGGATGAAGA,1.03
3,TCGAGTAGGTTACGGGGGCATTCACGGATGAAGA,3.38
4,CTATGTAAGTTAAGGGGGTCATTCAGTTTGAAAG,4.43
5,CTATGTAGGTTATGGGGGTCATTCAGTTTGAAAG,5.57
6,TCGAGTAGGTTACGGGGGCATTCCGGGATGAAGA,3.36
7,CTATGTAGGTTAAGGGGGTCATTCACTTTGAAAG,5.11
8,TCGAGTAGGTTATGGGGGCATTCAGGGATGAAGA,2.62
9,CCGAGTAGGATACGAGGGGGCATTCAGTGCGAAT,1.37
10,CTATGTAGGTTAAGGGGGTCATTCAGTTTGAAAG,5.34
11,TCGAGTAGGTTACGGGGGCGTTCAGGGATGAAGA,2.9
12,TCGAGTAGGTTACGGGGGCATTAAGGGATGAAGA,3.09
13,CCGAGTAGGTTATGAGGGGGCATTCAGTGCGAAT,2.98
14,CCGAGTAGCTTACGAGGGGGCATTCAGTGCGAAT,1.05
15,TCGAGTAGGTTACGGGGGTATTCAGGGATGAAGA,2.08
16,CCGTGTAGGTTACGAGGGGGCATTCAGTGCGAAT,3.76
17,CTATGTAGGGTAAGGGGGTCATTCAGTTTGAAAG,5
18,CTATGTAGGTTAAGGGTGTCATTCAGTTTGAAAG,1.38
19,CCTAGTAGGTTACGAGGGGGCATTCAGTGCGAAT,3.44
